Assay results reported in PubChem BioAssay AID1159580 (chemical genetic matrix, 2015).
The campaign covered roughly 5,500 compounds. About 2,000 (36%) were called active. Roughly 18% stayed inconclusive and do not appear here. Rule as the data show it: active = normalized growth mostly below about 0.91 (no sharp cut-off); inconclusive = no clear call, values can overlap the other calls; inactive = mostly above about 0.92. Some of the results follow.

Experiment: chemical genetic growth profiling, strain panel (AID 1159580);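 also: tested at 20 µM; growth read once vehicle control cultures reached saturation at 30 °C; 1 = growth at the plate median or of vehicle wells; lower values mean less growth of the strain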
Conditions: growth OD

Measured: normalized growth

CCCCCCCCCCCCCCCC[N+](C)(C)C
active: S. cerevisiae deletion strains, locus YJR075W, strain HOC1, active compounds read low 0.0608 | S. cerevisiae deletion strains, locus YKL009W, strain mrt4, active compounds read low 0.126 | S. cerevisiae deletion strains, locus YKL068W, active compounds read low 0.057 | S. cerevisiae deletion strains, locus YKL085W, strain MDH1 (second series), active compounds read low 0.0537 | S. cerevisiae deletion strains, locus YKL085W, strain MDH1, active compounds read low 0.0537 | S. cerevisiae deletion strains, locus YKL160W, strain elf1, active compounds read low 0.0583 | S. cerevisiae deletion strains, locus YKL190W, strain CNB1, active compounds read low 0.0478 | S. cerevisiae deletion strains, locus YKR001C, strain vps1, active compounds read low 0.0609 | S. cerevisiae deletion strains, locus YKR026C, strain gcn3, active compounds read low 0.0627 | S. cerevisiae deletion strains, locus YKR091W, strain srl3, active compounds read low 0.0569 | S. cerevisiae deletion strains, locus YLL001W, strain dnm1, active compounds read low 0.0599 | S. cerevisiae deletion strains, locus YLL026W, active compounds read low 0.0546 | S. cerevisiae deletion strains, locus YLL041C, strain sdh2, active compounds read low 0.0568 | S. cerevisiae deletion strains, locus YLR027C, strain aat2, active compounds read low 0.0555 | S. cerevisiae deletion strains, locus YLR039C, strain RIC1, active compounds read low 0.0825 | S. cerevisiae deletion strains, locus YLR058C, strain SHM2, active compounds read low 0.0453 | S. cerevisiae deletion strains, locus YLR102C, strain apc9, active compounds read low 0.0605 | S. cerevisiae deletion strains, locus YLR113W, strain HOG1, active compounds read low 0.113 | S. cerevisiae deletion strains, locus YLR221C, strain rsa3, active compounds read low 0.0541 | S. cerevisiae deletion strains, locus YLR258W, strain gsy2, active compounds read low 0.0561 | S. cerevisiae deletion strains, locus YLR262C, strain YPT6 (second series), active compounds read low 0.0788 | S. cerevisiae deletion strains, locus YLR262C, strain YPT6, active compounds read low 0.0977 | S. cerevisiae deletion strains, locus YLR268W, strain sec22, active compounds read low 0.0658 | S. cerevisiae deletion strains, locus YLR320W, strain mms22, active compounds read low 0.0733 | S. cerevisiae deletion strains, locus YLR330W, strain CHS5, active compounds read low 0.0514 | S. cerevisiae deletion strains, locus YLR342W, strain FKS1 (second series), active compounds read low 0.0636 | S. cerevisiae deletion strains, locus YLR342W, strain FKS1, active compounds read low 0.0598 | S. cerevisiae deletion strains, locus YLR357W, strain rsc2, active compounds read low 0.103 | S. cerevisiae deletion strains, locus YLR370C, strain arc18, active compounds read low 0.061 | S. cerevisiae deletion strains, locus YLR371W, strain rom2, active compounds read low 0.0606 | S. cerevisiae deletion strains, locus YLR384C, strain iki3, active compounds read low 0.0599 | S. cerevisiae deletion strains, locus YLR418C, strain cdc73, active compounds read low 0.0891 | S. cerevisiae deletion strains, locus YML016C, strain PPZ1, active compounds read low 0.0596 | S. cerevisiae deletion strains, locus YML032C, strain rad52, active compounds read low 0.0653 | S. cerevisiae deletion strains, locus YML120C, strain ndi1, active compounds read low 0.0558 | S. cerevisiae deletion strains, locus YML124C, strain tub3, active compounds read low 0.0593 | S. cerevisiae deletion strains, locus YMR058W, strain fet3, active compounds read low 0.0569 | S. cerevisiae deletion strains, locus YMR078C, strain ctf18, active compounds read low 0.0689 | S. cerevisiae deletion strains, locus YMR125W, strain sto1, active compounds read low 0.0643 | S. cerevisiae deletion strains, locus YMR129W, active compounds read low 0.0561 | S. cerevisiae deletion strains, locus YMR205C, strain PFK2, active compounds read low 0.0755 | S. cerevisiae deletion strains, locus YMR223W, strain ubp8, active compounds read low 0.0626 | S. cerevisiae deletion strains, locus YMR231W, strain pep5, active compounds read low 0.0651 | S. cerevisiae deletion strains, locus YMR263W, strain SAP30, active compounds read low 0.0582 | S. cerevisiae deletion strains, locus YMR307W, strain GAS1, active compounds read low 0.119 | S. cerevisiae deletion strains, locus YNL067W, strain RPL9B, active compounds read low 0.0498 | S. cerevisiae deletion strains, locus YNL071W, strain lat1, active compounds read low 0.0578 | S. cerevisiae deletion strains, locus YNL128W, strain TEP1, active compounds read low 0.0627 | S. cerevisiae deletion strains, locus YNL153C, strain GIM3, active compounds read low 0.0486 | S. cerevisiae deletion strains, locus YNL183C, strain NPR1, active compounds read low -0.00175 | S. cerevisiae deletion strains, locus YNL209W, strain ssb2, active compounds read low 0.0612 | S. cerevisiae deletion strains, locus YNL233W, strain BNI4, active compounds read low 0.053 | S. cerevisiae deletion strains, locus YNL248C, strain rpa49, active compounds read low 0.0567 | S. cerevisiae deletion strains, locus YNL250W, strain rad50, active compounds read low 0.0666 | S. cerevisiae deletion strains, locus YNL271C, strain bni1, active compounds read low 0.0608 | S. cerevisiae deletion strains, locus YNL298W, strain CLA4, active compounds read low 0.0592 | S. cerevisiae deletion strains, locus YNL307C, strain MCK1, active compounds read low 0.0664 | S. cerevisiae deletion strains, locus YNL322C, strain KRE1 (second series), active compounds read low 0.0599 | S. cerevisiae deletion strains, locus YNL322C, strain KRE1, active compounds read low 0.0495 | S. cerevisiae deletion strains, locus YNR049C, strain mso1, active compounds read low 0.0575 | S. cerevisiae deletion strains, locus YNR052C, strain pop2, active compounds read low 0.0593 | S. cerevisiae deletion strains, locus YOL006C, strain TOP1, active compounds read low 0.0794 | S. cerevisiae deletion strains, locus YOL012C, strain htz1 0.179 | S. cerevisiae deletion strains, locus YOL147C, strain pex11, active compounds read low 0.0577 | S. cerevisiae deletion strains, locus YOR001W, strain rrp6, active compounds read low 0.0595 | S. cerevisiae deletion strains, locus YOR061W, strain CKA2, active compounds read low 0.0395 | S. cerevisiae deletion strains, locus YOR069W, strain VPS5, active compounds read low 0.0494 | S. cerevisiae deletion strains, locus YOR070C, strain gyp1, active compounds read low 0.0582 | S. cerevisiae deletion strains, locus YOR080W, strain dia2, active compounds read low 0.0639 | S. cerevisiae deletion strains, locus YOR083W, strain WHI5, active compounds read low 0.0574 | S. cerevisiae deletion strains, locus YOR106W, strain vam3, active compounds read low 0.0616 | S. cerevisiae deletion strains, locus YOR136W, strain idh2, active compounds read low 0.0711 | S. cerevisiae deletion strains, locus YOR144C, strain elg1, active compounds read low 0.0571 | S. cerevisiae deletion strains, locus YOR184W, strain ser1, active compounds read low 0.0671 | S. cerevisiae deletion strains, locus YOR231W, strain MKK1, active compounds read low 0.0937 | S. cerevisiae deletion strains, locus YOR265W, strain rbl2, active compounds read low 0.0534 | S. cerevisiae deletion strains, locus YOR270C, strain vph1, active compounds read low 0.0651 | S. cerevisiae deletion strains, locus YOR290C, strain snf2, active compounds read low 0.0594 | S. cerevisiae deletion strains, locus YOR316C, strain cot1, active compounds read low 0.0575 | S. cerevisiae deletion strains, locus YPL051W, strain arl3, active compounds read low 0.0558 | S. cerevisiae deletion strains, locus YPL055C, strain LGE1, active compounds read low 0.0731 | S. cerevisiae deletion strains, locus YPL078C, strain atp4, active compounds read low 0.0629 | S. cerevisiae deletion strains, locus YPL106C, strain sse1, active compounds read low 0.0805 | S. cerevisiae deletion strains, locus YPL240C, strain hsp82, active compounds read low 0.0545 | S. cerevisiae deletion strains, locus YPL241C, strain CIN2, active compounds read low 0.0519 | S. cerevisiae deletion strains, locus YPL256C, strain CLN2, active compounds read low 0.107 | S. cerevisiae deletion strains, locus YPR119W, strain clb2, active compounds read low 0.0613 | S. cerevisiae deletion strains, locus YPR141C, strain kar3, active compounds read low 0.0706 | S. cerevisiae deletion strains, locus YPR163C, strain tif3, active compounds read low 0.0686 | S. cerevisiae deletion strains, locus YPR167C, strain met16, active compounds read low 0.0617 | S. cerevisiae deletion strains, strain wtn01, active compounds read low 0.0595 | S. cerevisiae strains, strain wild type, active compounds read low 0.0507
